DT40 TDP1 CPT – qHTS for Inhibitors of human tyrosyl-DNA phosphodiesterase 1 (TDP1): qHTS in cells in presence of CPT; hit rate 12% among 420,000; chicken DT40 Tdp1-/-;hTDP1 cells + 20 nM CPT, ATP luminescence, 48 h; AID 686979, 2013; Potency, µM (highest dose often 46.2 µM), without a hit: at the highest dose activity change, negative = growth inhibition, actives largely listed as inhibitors; note: potency is the fitted concentration of half-maximal effect; nearly all actives have a fitted effect of over 55% in size
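Cell growth measured by CellTiter-Glo luminescence after a minimum 48 h, 37 C compound exposure with 20 nM CPT in Tdp1-knockout DT40 cells stably expressing hTDP1, seeded 400/well; qHTS titration format.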
LDHA block – qHTS assay for inhibitors of human lactate dehydrogenase; L-lactate dehydrogenase A chain (Homo sapiens), P00338; purified LDHA, NADH/diaphorase-resazurin fluorescence; hits give low values; activity change, % (values are at about 110 or 230 µM); hit rate 0.15% among 480,000; AID 1347041, 2019; in the data active = activity change below about -30%; inconclusive = mostly about -25% to -30%;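 note: plate controls were DMSO wells for no effect and wells without enzyme for full effect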
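LDH5 2 nM; NADH 0.06 mM, pyruvate 0.2 mM; 200 mM Tris pH 7.4, EDTA, Tween-20; 5 min RT. Detection: diaphorase 0.133 mg/mL + resazurin 37 µM, fluorescence ex540/em590 at 0 and 20 min; normalized to enzyme-free and DMSO wells.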
TDP1 cell noCPT – qHTS for Inhibitors of human tyrosyl-DNA phosphodiesterase 1 (TDP1): qHTS in cells in absence of CPT. DT40 Tdp1-/- hTDP1 cells, no CPT, ATP luminescence, 48 h. Potency, µM (top dose mostly 46.2 µM), for inactives: at the top dose activity change, negative = growth inhibition, actives largely listed as inhibitors. hit rate 15% among 420,000; note: potency is the fitted concentration of half-maximal effect; nearly all actives have a fitted effect of over 55% in size
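Seeded 400 DT40-hTDP1 cells/well (vehicle DMSO, no 20 nM CPT); pinned compounds; ≥48 hr at 37 °C; CellTiter-Glo luminescence as viability measure.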
RORgamma inh – qHTS for inhibitors of ROR gamma transcriptional activity; hit rate 5.4% among 310,000; Nuclear receptor ROR-gamma (Mus musculus), P51450; Potency, µM (doses to about 53.6 µM), for the others: top-dose activity change, negative = inhibition, hits mostly inhibitors; Drosophila S2 Gal4-RORgamma UAS-luciferase reporter, 20 h; note: potency is the fitted concentration of half-maximal effect; nearly all actives have a fitted effect of over 60% in size
Target sequence (P51450 whole entry, looked up, the tested form may be a part): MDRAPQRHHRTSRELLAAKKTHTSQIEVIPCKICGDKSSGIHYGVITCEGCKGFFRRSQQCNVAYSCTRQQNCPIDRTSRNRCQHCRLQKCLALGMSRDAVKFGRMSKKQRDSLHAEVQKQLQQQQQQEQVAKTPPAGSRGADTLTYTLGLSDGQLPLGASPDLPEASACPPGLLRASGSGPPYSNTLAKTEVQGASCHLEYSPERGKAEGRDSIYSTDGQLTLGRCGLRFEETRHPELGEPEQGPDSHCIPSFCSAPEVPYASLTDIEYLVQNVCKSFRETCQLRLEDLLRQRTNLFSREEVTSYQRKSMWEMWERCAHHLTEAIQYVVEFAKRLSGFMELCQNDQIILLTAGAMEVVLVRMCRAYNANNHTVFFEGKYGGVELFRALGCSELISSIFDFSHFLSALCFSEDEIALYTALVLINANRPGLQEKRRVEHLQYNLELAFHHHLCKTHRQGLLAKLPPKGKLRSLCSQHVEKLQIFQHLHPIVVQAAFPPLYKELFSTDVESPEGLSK
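A Gal4/UAS one-hybrid system in insect cells: metallothionein-promoter Gal4–ROR gamma fusion plus Photinus luciferase reporter. Copper sulfate 700 uM final, 20 hr ambient incubation, luminescent detection after 10 min with reagent.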
Gal4-VP16 FLuc – VP16 counterscreen qHTS for inhibitors of ROR gamma transcriptional activity. Potency, µM (titrated, usually from 53.6 µM), for the others: top-dose activity, negative = inhibition, most hits filed as inhibitors. AID 2546, 2010. hit rate 3.5% among 310,000. Drosophila S2 Gal4-VP16 UAS-luciferase, luminescence, 20 h;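 note: Gal4-VP16 expression switched on by copper sulfate through the metallothionein promoter; potency is the fitted concentration of half-maximal effect; nearly all actives have a fitted effect of over 50% in size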
IL1B secr inh – qHTS for Inhibitors of Inflammasome Signaling: IL-1-beta AlphaLISA Primary Screen; THP-1 LPS/ATP IL-1B secretion, AlphaLISA, 16 h; hits give low values; activity change, % at 57.5 µM; hit rate 4.7% among 360,000; AID 743279, 2014; in the data active = activity change below about -50%; inconclusive = mostly about -30% to -49%
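THP-1 cells pretreated 1 hr with compounds (up to 57.5 uM final), then stimulated with LPS (250 ng/mL final) plus ATP (1.25 mM final); secreted IL-1B measured by AlphaLISA after 16 hr, decreased signal indicating inhibition.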
The depositor's hits bear a star; i = inactive; ? = inconclusive; / = not tested or not shown; [ ] = another dose, or the depositor's remark. Only some compounds are listed: those with a hit (about 18% of all), similar ones and a draw of the others. Unless noted, calls come from the whole dose curve; as a rule, active = well fitted curve in the direction sought with a large enough effect; inconclusive = small, poorly fitted or top-dose-only effect, or another doubt; inactive = no such curve, though single readings can be large; an effect the other way counts as inactive or inconclusive. Unless noted, % is set by controls: 0 for no effect and ±100 for the full control effect.

SMILES | DT40 TDP1 CPT | LDHA block | TDP1 cell noCPT | RORgamma inh | Gal4-VP16 FLuc | IL1B secr inh
CC(C)CNC(=O)COc1ccc2c(C(C)C)cc(=O)oc2c1 | / | 6.7 | / | / | / | /
Fc1ccc2[nH]c3c(Cl)ncnc3c2c1 | -2.6% | -10.3 | -19.1% | -15.8% | -12.1% | -96.3*
COc1ccc(CCNC(=O)CC(C)(C)CC2=NS(=O)(=O)c3ccccc3N2)cc1OC | -15.9% | -8.6 | 16.4% | -4.5% | -6.2% | -8.6
COc1cccc(-c2nc(S(=O)(=O)c3ccccc3)c(N3CCCCC3)o2)c1 | ? | -3.9 | 16.4µM* | / | / | /
Cc1nn(-c2ncccn2)c2c1C(c1ccc(OCC(C)C)cc1)CC(=O)N2 (stereo unspecified) | / | -2.5 | / | / | / | /
CCOC(=O)c1c(NC(=O)C[n+]2ccc(Cc3ccccc3)cc2)sc(C)c1C | 11.6µM* | 3.6 | 6.51µM* | ? | ? | -73.5*
Cc1cccc(OCC(=O)Nc2cc(C)c(C)cc2O)c1 | -5.1% | -4.1 | -21.3% | 3.55µM* | -28.3% | 14.6
O=C(CCCc1c[nH]c2ccccc12)N1CCCC1c1ccc(F)cc1 (stereo unspecified) | / | -1.7 | / | / | / | /
O=C(c1ccc2c(=O)n(C3CCCC3)c(=S)[nH]c2c1)N1CCCCCC1 | 14.6µM* | 0.7 | 13µM* | 1.26µM* | 1µM* | 2.5
O=C1c2ccccc2NC(c2csc(-c3ccccc3)n2)N1C1CC1 (stereo unspecified) | / | -0.4 | / | / | / | /
CCOC(=O)N1CCN(C(=S)NC(=O)C23CC4CC(CC(C4)C2)C3)CC1 | ? | -8.1 | ? | 3.55µM* | ? | 14.3
Cc1ccsc1C(=O)C1CCCN(Cc2cccn2-c2ccc(Cl)cn2)C1 (stereo unspecified) | 23.1µM* | -11.9 | 25.9µM* | 9.5% | -8.6% | -76.4*
CC(=O)Nc1ccc(NCc2ccc(-c3ccccc3)cc2)cc1 | -23.9% | -1.2 | -16.2% | / | / | -0.1
CN(C(=S)NC(=O)c1ccc(F)cc1)C1CCCCC1 | ? | -7.4 | ? | 0.891µM* | 1.12µM* | -21.0
Cc1ccc(CC2CC(=O)N(c3nc4ccccc4s3)C2=O)cc1 (stereo unspecified) | 8.6% | -3.4 | 0.9% | 4.7% | 0.8% | 22.0
COC(=O)c1ccc(NC(=O)Cn2nc(-n3nc(C)cc3C)ccc2=O)cc1 | / | -4.0 | / | / | / | /
O=C(NCc1ccccc1S(=O)(=O)N1CCOCC1)c1ccc(OC(F)F)cc1 | / | -6.6 | / | / | / | /
Cc1ccc(NC(=O)CN2C(=O)N/C(=C/c3cccn3-c3ccc(C(=O)O)cc3)C2=O)cc1 | -3.6% | -30.3* | -1.8% | 21.2% | -3.0% | 0.0
CCc1cccc(C)c1NC(=O)CN1C(=O)C2(SCC(=O)N2c2cc(C)cc(C)c2)c2ccccc21 (stereo unspecified) | 18.4µM* | 1.7 | 16.4µM* | / | / | /
O=C(Nc1ccc(N2CCOCC2)c2nonc12)C1CCCC1 | 18.4µM* | 19.3 | 25.9µM* | -7.6% | -5.2% | -20.6
O=C(O)/C=C/C(=O)Nc1ccc(N2CCOCC2)nc1N1CCOCC1 | 20.6µM* | 26.2 | 23.1µM* | ? | ? | -6.8
O=C(Nc1cccc(S(=O)(=O)N2CCOCC2)c1)c1ccc2ccccc2n1 | ? | -8.2 | ? | 24.9% | -11.0% | -15.7
O=C(Nc1ccc(C(F)(F)F)cc1)c1ccc(N2C(=O)CCS2(=O)=O)cc1 | / | 9.9 | / | / | / | /
O=C(CN1CCN(C(=O)c2cc(-c3ccccc3)nc3ccccc23)CC1)NC1CC1 | / | -5.4 | / | / | / | /
CCCCCCOc1ccc(C(=O)/C=C/C(=O)O)cc1 | / | 1.2 | / | / | / | /
SMILES | DT40 TDP1 CPT | LDHA block | TDP1 cell noCPT | RORgamma inh | Gal4-VP16 FLuc | IL1B secr inh
O=C(O)C1CCN(S(=O)(=O)c2cccc3nsnc23)CC1 | 0.5% | -2.8 | 25.1% | -13.5% | -2.7% | 22.6
CCOCCC(=O)Nc1ccc2c(c1)c(=O)n(C)n2Cc1cccc(C(F)(F)F)c1 | -18.4% | -2.7 | -19.8% | / | / | 23.2
CCSc1nc2n(n1)C(c1ccc(O)c(OC)c1)C1=C(CC(C)(C)CC1=O)N2 (stereo unspecified) | / | 4.1 | / | / | / | /
COc1ccc(NC(=O)c2cccc(-c3ccc(O)cc3)c2)cn1 | 14.6µM* | -1.4 | 20.6µM* | -0.5% | -5.9% | -74.4*
Cc1[nH]n(-c2ccccc2)c(=O)c1-c1cccc(Cl)c1 | -24.2% | -10.3 | -3.9% | 1.0% | -6.7% | -7.5
COc1ccc(C(=O)n2c(N)nc3ccccc32)cc1OC | ? | -5.3 | ? | ? | ? | 0.4
CC(C)Oc1ccc(C(=O)Nc2ccc([N+](=O)[O-])cc2)cc1 | ? | -5.3 | -25.3% | 5.7% | 0.3% | -12.1
C=C(C)Cn1c2ccc(NC(=S)NCc3ccccc3F)cc2c(=O)n1C | ? | 25.3 | -18.3% | / | / | -6.3
CCOC(=O)N1CCN(C(=O)NC23CC4CC(CC(C4)C2)C3)CC1 | -2.5% | -3.7 | -23.1% | -9.0% | -3.3% | 6.7
O=C(O)C(c1c[nH]c2ccccc12)N1CCN(Cc2cccs2)CC1 (stereo unspecified) | / | -9.3 | / | / | / | /
CC(=O)Nc1cn(-c2ccccc2)nc1-c1ccccc1 | 0.6% | -7.4 | 10.2% | 21.1% | 1.9% | -78.6*
OC(CNCc1ccc(Cl)cc1)(c1ccccc1)c1ccc(F)cc1 (stereo unspecified) | ? | -1.5 | 23.1µM* | ? | 11.2µM* | -67.4*
Cc1cc(Br)c(NC(=O)C(C)C)cc1C | / | -3.4 | / | / | / | /
COc1ccccc1N1C(=O)CC(Sc2nc(C)cc(C)n2)C1=O (stereo unspecified) | -6.2% | -3.1 | 0.0% | 11.2µM* | -19.2% | 19.1
CN(C)[C@@H]1C(=O)C(C(=O)NCN2CCCC2)=C(O)[C@@]2(O)C(=O)C3=C(O)c4c(O)cccc4[C@@](C)(O)C3C[C@@H]12 (stereo partly specified) | -14.7%[21.1 µM] | / | -0.6%[21.1 µM] | / | / | /
Cc1c(-c2ccccc2)nc2c3ccccc3ccn12 | / | 4.9 | / | / | / | /
Cc1cccc(-c2nc3c(Br)c(N)c(Br)cc3o2)c1 | / | 22.6 | / | / | / | /
Cc1cc2cc(C)c3nnc(SCC(=O)Nc4ccc(S(=O)(=O)N5CCCCC5C)cc4)n3c2cc1C (stereo unspecified) | ? | -4.7 | 10.3µM* | 4.7%[10 µM] | -9.4% | 8.2
CCOc1cc2c(c3c1C(c1ccccc1)N(S(=O)(=O)c1ccc(C)cc1)C3)C(=O)C=CC2=O (stereo unspecified) | 0.517µM* | 7.6 | 0.581µM* | / | / | -117.8*
C[C@@H]1CN([C@H](C)CO)S(=O)(=O)c2ccc(C3=CCCCC3)cc2O[C@H]1CN(C)C(=O)Cc1cccnc1 | ? | -7.7 | 25.9µM* | / | / | -23.9
COc1ccccc1CNC(=O)Cn1ccc2ccccc21 | / | 1.1 | / | / | / | /
COc1ccc(CSc2nnc(Cc3ccc(OCC(C)C)cc3)n2C)cc1Br | / | 0.7 | / | / | / | /
CCOc1ccc(-n2cc(-c3ccccc3)c3c(N4CCC(C)CC4)ncnc32)cc1 | ? | -6.2 | ? | / | / | /
COc1ccc(OCc2cc(C(=O)N(Cc3nccn3C)C(C)C)no2)c2ccccc12 | 20.6µM* | 9.1 | 11.6µM* | -19.4% | 22.8% | -1.6

Bioassay records from PubChem BioAssay.
